EphB4 ephrin blk: antagonists of human EphB4-ephrin-B2 interaction | P54760 | EphB4 LBD / TNYL-RAW-Alexa532 peptide, fluorescence polarization | inhibition, % at 7 µM | actives 0.15% (n = 97,000) | AID 720;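 active means inhibition above the screen-wide mean inhibition plus 3 SD, cut at about 15% in these data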;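 further: 0% = DMSO wells and 100% = excess unlabeled TNYL-RAW peptide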
Target sequence (P54760 whole entry, looked up, the tested form may be a part): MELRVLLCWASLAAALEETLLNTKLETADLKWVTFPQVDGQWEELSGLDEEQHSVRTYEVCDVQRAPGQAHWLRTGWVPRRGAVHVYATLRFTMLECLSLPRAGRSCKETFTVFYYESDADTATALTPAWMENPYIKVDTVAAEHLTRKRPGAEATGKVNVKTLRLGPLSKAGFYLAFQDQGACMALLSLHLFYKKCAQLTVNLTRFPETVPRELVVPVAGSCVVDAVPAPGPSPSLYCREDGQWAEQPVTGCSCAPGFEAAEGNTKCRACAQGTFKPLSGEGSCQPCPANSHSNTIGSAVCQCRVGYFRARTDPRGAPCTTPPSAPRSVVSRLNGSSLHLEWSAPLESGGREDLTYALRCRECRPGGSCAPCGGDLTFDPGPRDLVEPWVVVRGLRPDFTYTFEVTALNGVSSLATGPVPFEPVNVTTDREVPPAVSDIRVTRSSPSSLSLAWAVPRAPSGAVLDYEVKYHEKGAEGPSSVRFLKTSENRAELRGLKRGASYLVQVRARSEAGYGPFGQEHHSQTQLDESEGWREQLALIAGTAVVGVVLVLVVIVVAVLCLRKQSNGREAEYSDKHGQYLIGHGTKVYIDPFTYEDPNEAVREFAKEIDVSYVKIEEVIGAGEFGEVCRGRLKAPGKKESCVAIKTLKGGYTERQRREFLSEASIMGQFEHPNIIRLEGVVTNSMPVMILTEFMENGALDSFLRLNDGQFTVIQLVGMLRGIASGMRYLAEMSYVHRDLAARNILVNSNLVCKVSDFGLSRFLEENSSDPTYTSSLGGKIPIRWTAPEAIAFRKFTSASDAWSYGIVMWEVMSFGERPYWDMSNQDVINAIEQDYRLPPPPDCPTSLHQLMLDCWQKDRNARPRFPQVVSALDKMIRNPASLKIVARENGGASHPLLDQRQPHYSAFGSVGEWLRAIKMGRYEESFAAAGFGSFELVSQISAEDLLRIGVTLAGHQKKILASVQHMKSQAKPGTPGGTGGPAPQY
hDAT+cocaine: changed human dopamine transporter uptake under cocaine IC80; Q01959; LLC-PK1 hDAT cells, [14C]-dopamine uptake with cocaine IC80; actives deviate in either direction; B-score at 10 µM; actives 1.3% (n = 110,000);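 active means Z score or B-score, a plate-position-corrected score, falls beyond the plate's 99.7% confidence bounds, in either direction; inactive means both scores lie inside the 99.7% bounds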;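 further: scored against the spread of the other compound wells on the same plate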
D1 allo mod: D1 dopamine receptor (human) allosteric modulation | AID 641 | HEK293 D1, CRE-luciferase, dopamine EC30 potentiation; actives deviate in either direction | B-score at 10 µM | P21728 | actives 5.9% (n = 58,000);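 active means luminescence count or its row- and column-corrected plate score outside the 99.7% band of the plate's sample wells, on either side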
* hit, by the source's call; nt = no result given; ! = not confirmed by another sample; [ ] = remark or other dose. Many of the other results were omitted from the sample, so hits are more common in it than they were.

SMILES	EphB4 ephrin blk	hDAT+cocaine	D1 allo mod
COc1ccc2nc(C)c3c(c2c1)OC(C)C3 (centres undefined)	-4	-0.096	-1.9
CC(C)(C)C(=O)Nc1nc(=S)ss1	1	-0.0079	nt
CC(C)Cc1nc(NCCN2CCOCC2)c(C#N)c2c1COC(C)(C)C2	-1	0.29	nt
O=C1Nc2ccc(F)cc2C12SCCS2	4	nt	nt
O=C(CCS(=O)(=O)Cc1ccccc1)NCC1CCCO1 (centres undefined)	-2	2.1*	-0.63
COc1ccc2nc(SCC(=O)Nc3ccc(S(=O)(=O)Nc4nccc(C)n4)cc3)[nH]c2c1	-3	-0.15	nt
CSc1ccc2c(c1)N(CCC1CCCCN1C)c1ccccc1S2 (centres undefined)	nt	-1.7	-6.3*
CCCOC(=O)c1ccc(-c2c(C)noc2-c2ccc(OC)cc2O)o1	3	2.8*	0.076
O=C(NCCc1ccccc1)C1CCN(S(=O)(=O)c2cccc3nonc23)CC1	6	-0.15	-0.62
Cc1cc(C(=O)N/N=C/c2cccc([N+](=O)[O-])c2)c(C)o1	-6	0.89	nt
CSc1sc(C(=O)NN)c2c1C(O)CCC2 (centres undefined)	nt	0.18	nt
Nc1nc(-c2ccco2)c(-c2ccco2)s1	6	-0.082	0.00025
O=C(NCCCN1CCN(c2ccccc2)CC1)Nc1ccccc1C(F)(F)F	-1	-0.12	-2.7*
COc1ccc(NC(C)=O)cc1NC(C)C(=O)Nc1cccc2ccccc12 (centres undefined)	-2	-0.62	nt
CC1CCc2nc(NC(=O)C3CCCO3)sc2C1 (centres undefined)	7	-0.66	-4.6*
OC(COc1ccccc1Cl)CN1CCN(CC(O)COc2ccccc2Cl)CC1 (centres undefined)	0	-0.04	-6.3*
CCN(CC)S(=O)(=O)c1cc(Br)c(C)cc1OC	5	-0.53	-1.8
N#Cc1c(N2CCN(C(=O)c3ccccc3)CC2)nc(-c2ccccc2)c2c1CCCC2	-5	-0.57	nt
CC1(C)Cc2c(sc3ncn4nc(-c5ccco5)nc4c23)CO1	3	nt	5.9*
C=C(C)CSc1nc2c(c(=O)[nH]c(=O)n2C)n1Cc1ccccc1	nt	0.29	11*
Cc1ccc(C(=O)Nc2ncnc3sc4c(c23)CCCCC4)cc1	-2	0.45	nt
CCCN1C(=O)c2cc(C(=O)O)ccc2C1O (centres undefined)	-10	-2.1	0.88
COc1ccc(-c2nn3c(C4CCCCC4)nnc3s2)cc1OC	3	1.6	nt
O=C(O)CCOc1ccc2c(c1)OCCO2	5	-7.6*	0.6
COc1ccccc1NC(=O)CN1CCC(n2c(C)nc3cc(F)ccc32)CC1	5	2.5	0.6
SMILES	EphB4 ephrin blk	hDAT+cocaine	D1 allo mod
CCOC(=O)c1c(N)nn(C(=O)C(C)C)c1-c1ccc(OC)cc1	-3	-0.91	nt
NC1=NC[C@H](Cc2ccc(O)cc2)N1CCCCC1CCCCC1	nt	-4.1*	nt
Cc1ccccc1S(=O)(=O)Cc1ccc(C(=O)NCc2cccs2)o1	6	-8.4*	nt
C=CCNC(=S)NNC(=O)c1ccccc1	-5	-0.035	nt
COc1ccccc1NC(=S)N(CCc1nc2cc(C)c(C)cc2[nH]1)Cc1cccnc1	-1	1.7	nt
COc1c(C)cccc1C(=O)Nc1ccc(N2CCN(S(C)(=O)=O)CC2)cc1	6	-7.9*	-0.0028
CSc1ccc(C2Nc3ccccc3-c3cc(C)nn32)cc1 (centres undefined)	3	0.042	0.94
CCOC(=O)[C@@H]1[C@H]2COc3ccc(Br)cc3[C@@H]2N2C(=O)N(c3ccc(Cl)cc3)C(=O)[C@]12C	nt	-0.32	nt
Oc1ccccc1N=Nc1nc(-c2ccccc2)c(-c2ccccc2)[nH]1	9	-0.95	nt
CCCn1c(SCC(=O)N2c3ccc(F)cc3CCC2C)nnc1-c1ccccn1 (centres undefined)	-8	0.98	nt
c1cncc(-c2nc3ccccc3o2)c1	0	-1.5	0.97
CCn1cc(C(=O)NCC(=O)OC)c2cc(OC)c(OC)cc2c1=O	4	0.86	-0.009
O=C(Cc1ccccc1)Nc1nc2ccccc2[nH]1	0	0.52	-5.5*
OC[C@@H](O)[C@@H](O[C@H]1O[C@H](CO)[C@@H](O)[C@H](O)[C@H]1O)[C@H](O)[C@@H](O)CO	nt	-0.53	nt
Cc1ccc(NC(=O)/C(=C\c2cccnc2)NC(=O)c2ccco2)cc1	0	0.44	nt
CCOC(=O)C1=C(C)NC(=O)NC1c1c(C)nn(-c2ccccc2)c1Cl (centres undefined)	nt	1.1	0.3
O=C(COc1ccc(-n2cnnn2)cc1)NC(=O)NCc1ccccc1	0	0.25	-4.4*
Cc1nc2sc(C(c3ccc(Br)cc3)N3CC(C)OC(C)C3)c(O)n2n1 (centres undefined)	8	2.6*	0.84
Cc1cc(C)n(-c2nc3ccccc3c(=O)n2OC2CCCCC2)n1	0	0.52	0.057
CN(C)CC(C)(C)CNS(=O)(=O)c1ccc(Cl)c(Cl)c1	1	-0.62	nt
CCC(=O)NS(=O)(=O)c1ccc(-c2c(-c3ccccc3)noc2C)cc1	nt	-0.11	nt
CCOC(=O)C(=CNc1ccc(C)cc1C)C(=O)OCC	6	2.7	nt
O=C(NCc1ccccc1)NC1(C(=O)N2CCN3CCCC3C2)CCCCC1 (centres undefined)	0	0.62	nt
COc1ccccc1-n1c(=O)oc2ccc(Cl)cc2c1=O	-11	-0.75	-2.3*
Cc1cccc(OCCCC(=O)NCc2ccco2)c1	-5	-0.59	nt
SMILES	EphB4 ephrin blk	hDAT+cocaine	D1 allo mod
O=C(N/N=C/c1ccncc1)c1cc([N+](=O)[O-])cc([N+](=O)[O-])c1O	19*	nt	nt
Cc1cc(=S)[nH]c2c(C)cccc12	3	0.16	nt
C=CCn1c(COc2ccc3c(c2)CCCC3)nnc1SCC(=O)Nc1cccc(SC)c1	0	0.31	nt
O=C1c2ccccc2C(=O)N1CSc1nnc2c3ccccc3n(CCc3ccccc3)c2n1	-3	-0.5	nt
Cc1ccc2oc(-c3ccccc3)nc2c1	-1	0.85	nt
CCC(C(=O)NCc1ccco1)N(C(=O)CNS(=O)(=O)c1ccccc1)c1ccc(OC)cc1 (centres undefined)	-9	1.5	nt
O=C(CCN1C(=O)COc2ccccc21)NCCN1CCc2ccccc2C1	9	0.74	-1.3
Cc1ccc(Cc2c(C)nc3nc(SCC(=O)NCc4ccco4)nn3c2C)cc1	9	-0.042	1.3
Cc1ccc(C(=O)Nc2sc3c(c2C(=O)O)CCCCC3)o1	-1	1.6	-3*
CCOC(=O)CSc1nc2c(sc(=S)n2-c2ccccc2OC)c(=O)n1Cc1ccco1	-1	-4.3*	nt
Cc1ccc2cccc(Oc3cnccn3)c2n1	-5	-1.9*	-0.034
O=C(NCCCN1CCOCC1)c1c(O)c2ccccc2[nH]c1=O	4	0.19	nt
Cn1c(=O)n(Cc2ccc(Cl)cc2)c2ccccc21	5	-0.17	nt
COc1cccc(C2Nc3cc(Cl)c(S(N)(=O)=O)cc3S(=O)(=O)N2)c1 (centres undefined)	0	0.28	nt
CCn1c(=O)n(CCOC)c(=O)c2c3c(sc21)CCCC3	-2	-0.56	6.3*
CONC(=O)C1CCN(C(=O)OCc2ccccc2)CC1	-5	1.2	nt
Cc1ccc2[nH]c(=O)c(CN(CCc3ccccc3)C(=O)N3CCOCC3)cc2c1	-7	0.99	-0.1
COC(=O)C(O)(CC(=O)Nc1ccc(OC)cc1)C(F)(F)F (centres undefined)	-3	-0.28	nt
O=C(Nc1ccccc1Sc1ccccc1)c1ccccc1F	16*	-1.3	nt

Screening results: PubChem BioAssay, several laboratories
